Reference: PubChem BioAssay (NCI)
Compounds without any hit were thinned out: in the full panel of roughly 83,000, 20% have a hit.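 Each cell line was grown in a 96-well plate and treated with one concentration of compound for 48 hours. Values below 10 were considered active.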 A number with no mark means an inactive call. The source made the active and inactive calls.

Experiments:
Experiment in all cases: NCI-60 one-dose screen, 48 h (100 = growth as untreated, 0 = no growth, -100 = all killed)
EKVX NSCLC = conditions: 10 µM unless noted
SN12C renal = conditions: 10 µM unless noted
UO-31 renal = conditions: 10 µM unless noted
TK-10 renal = conditions: 10 µM unless noted
ACHN renal = conditions: 10 µM unless noted
CAKI-1 renal = conditions: 10 µM unless noted
A498 renal = conditions: 10 µM unless noted
CCRF-CEM leukemia = conditions: 10 µM unless noted
MOLT-4 leukemia = conditions: 10 µM unless noted
SR leukemia = conditions: 10 µM unless noted
RPMI-8226 leukemia = conditions: 10 µM
OVCAR-8 ovarian = conditions: 10 µM unless noted
OVCAR-5 ovarian = conditions: 10 µM unless noted
OVCAR-4 ovarian = conditions: 10 µM unless noted
SK-OV-3 ovarian = conditions: 10 µM
IGROV1 ovarian = conditions: 10 µM unless noted
OVCAR-3 ovarian = conditions: 10 µM unless noted
HS 578T breast = conditions: 10 µM unless noted
NCI/ADR-RES ovarian = conditions: 10 µM unless noted

| Compound | growth (EKVX NSCLC) [%] | growth (SN12C renal) | growth (UO-31 renal) | growth (TK-10 renal) | growth (ACHN renal) | growth (CAKI-1 renal) | growth (A498 renal) | growth (CCRF-CEM leukemia) | growth (MOLT-4 leukemia) | growth (SR leukemia) | growth (RPMI-8226 leukemia) | growth (OVCAR-8 ovarian) | growth (OVCAR-5 ovarian) | growth (OVCAR-4 ovarian) [%] | growth (SK-OV-3 ovarian) | growth (IGROV1 ovarian) | growth (OVCAR-3 ovarian) | growth (HS 578T breast) | growth (NCI/ADR-RES ovarian) [%] |
| --- | --- | --- | --- | --- | --- | --- | --- | --- | --- | --- | --- | --- | --- | --- | --- | --- | --- | --- | --- |
| CCC12CCC3c4ccc(O)cc4CCC3C1CC(O)C2O (stereo unspecified) | 83.7 | 82.5% | 65.9% | 85.3% | 103% | 59.4% | 67.1% | 85.4% | 69.4% | 19.3% | 89% | 91.5% | 103% | 82.7 | 98.7% | 82.8% | 95.4% | 76.8% | 47.1 |
| Cc1ccc2nc(NC(=O)CSC(=S)N3CCN(Cc4ccccc4)CC3)sc2c1 | 72.5 | -1% (active) | -43.4% (active) | -36.4% (active) | -2.52% (active) | -20.8% (active) | -3.21% (active) |  | 6.71% (active) | 11.1% | 8.2% (active) | 0.825% (active) | -36.3% (active) | 12.6 | -44.7% (active) | -39.8% (active) | -90.4% (active) | -0.695% (active) | 22.6 |
| COc1ccc(-n2c(SCc3cc(OC)c(OC)c(OC)c3)nc3ccc(C)cc3c2=O)c(OC)c1 |  | 45.2% | 18.2% |  | 44.9% | 13.4% | -16.4% (active) | 0% (active) | 11.3% | 7.68% (active) | -4.23% (active) | 45.6% | 43.2% | 57.4 | 45.3% | 35.7% | -4.61% (active) | 6.73% (active) |  |
| C=C1CC[C@@H]2[C@@](C)(CCC[C@]2(C)C(=O)O)[C@@H]1CC[C@H](CO)CCO | 108 | 103% | 79.5% |  | 106% | 101% | 107% | 102% | 88.2% | 85.2% | 113% | 104% | 108% | 99 | 102% | 99% | 76.4% | 107% | 104 |
| Oc1cccc(Nc2nc(-c3ccccn3)cs2)c1 |  | 97.8% | 73.1% | 111% | 102% | 111% |  |  | 85.2% |  | 81.9% | 106% | 110% | 101 | 95.2% | 100% | 119% |  | 94.6 |
| CC(=O)OC[C@H](O)[C@@]1(O)CC[C@H]2[C@@H]3CCC4=CC(=O)CC[C@]4(C)[C@H]3[C@@H](O)C[C@@]21C | 87.3 | 85.9% | 78% | 112% | 111% | 85.5% | 112% | 89.4% |  | 99.9% | 89.8% | 98.5% | 96.6% | 105 | 90.8% | 111% | 108% | 114% | 102 |
| Cc1ccc2nc(NC(=O)CSC(=S)N3CCN(C)CC3)sc2c1 | 98.1 | 100% | 78.5% | 122% | 100% |  | 108% |  | 123% | 138% | 106% | 75.6% | 105% | 100 | 108% | 86.7% | 120% | 114% | 89 |
| Oc1ccc2ccccc2c1C1NN=C(c2ccccc2)S1 (stereo unspecified) | 27.4 | 17.2% | -11.5% (active) | 49% | 10.9% | -1.25% (active) | 31.3% |  | 13% |  | 19.6% | 15.6% | 43.2% | 22.3 | 15.4% |  | 35.1% | 57.7% |  |
| COc1cc(/C=C/C(=O)CC(=O)/C=C/c2cc(Br)c(OC)c(OC)c2)cc(Br)c1OC | 105 | 96.6% | 87.9% | 109% | 109% | 105% | 98.4% | 114% | 71.5% | 49.6% |  | 102% | 99.1% | 103 | 96.6% | 109% | 102% | 113% | 99.3 |
| O=C1C(OCCOc2ccccc2)=C(OCCOc2ccccc2)C(=O)c2ccccc21 | 103 | 51.8% | 46.9% | 116% | 73.5% |  | 94.7% |  | 82.9% |  | 78.8% | 86.8% | 124% | 44.8 | 57.9% | 62.7% | 78.2% | 60.3% | 68.8 |
| O=C1NC(=O)C2(CCCC2C(=O)O)N1 (stereo unspecified) | 94.2 | 99.6% | 96.5% | 106% | 99.5% | 102% | 115% | 91.8% | 101% | 90.4% |  | 100% | 110% | 99.4 | 119% | 131% | 120% | 115% | 100 |
| O=C(CC(O)c1ccccc1)Nc1ccccn1 (stereo unspecified) | 97 | 93.1% | 77.1% | 97.9% | 111% | 87.8% | 102% | 88.9% | 79% |  | 93.8% | 100% | 104% | 97.1 | 94% | 108% | 108% | 106% | 106 |
| Cc1cc(=O)[nH]n1-c1cc(Cl)ccc1N | 117 | 110% | 89.3% | 98.1% | 100% |  | 120% |  | 112% | 96.6% | 106% | 103% | 111% | 105 | 98.6% | 109% | 124% | 123% | 90.6 |
| O=C1NC(=O)C(CSc2ccccc2)(c2ccccc2)N1 (stereo unspecified) | 110 | 103% | 88.9% |  | 101% | 87.7% | 122% | 97.1% | 97.8% |  | 100% | 99.3% | 107% | 111 | 101% | 80.4% | 124% | 106% | 99.9 |
| O=C1c2ccccc2-c2cn(Cc3ccccc3)c3cccc(c23)C1c1cccnc1 (stereo unspecified) | 80.5 | 59.5% | 54.9% | 55.7% | 51.2% | 51.4% | 43.3% | 19.3% | 34.8% | 8.31% (active) | 64.5% | 57.9% | 75.9% | 64.3 | 37.6% | 54.5% | 2.21% (active) | 78.1% | 26.5 |
| CC(=O)Nc1ccc(Sc2ccc([N+](=O)[O-])o2)cc1 | 76.4 | 54.2% | 24.2% | 64.9% | -28.1% (active) |  | 120% |  | 33.2% | 26.1% | 9.87% (active) | -1.51% (active) | 94.8% |  | 120% | 42.2% | -8.53% (active) | 46.8% | 15.9 |
| COC(=O)/C=C1/CCC2C3CCC4=CC(=O)C(Br)CC4(C)C3C(=O)CC12C (stereo unspecified) | 98 | 82.9% | 81.1% |  | 72.5% | 73.9% | 117% | 5.9% (active) | 52.3% | 33% | 61.1% | 63.1% | 112% | 67.8 | 103% | 25.1% | 89.5% | 86.7% | 81.7 |
| CON=C1C[C@]2(C[C@@H]3C[C@@H](C/C=C(\C)C[C@@H](C)/C=C/C=C4\CO[C@@H]5[C@H](O)C(C)=C[C@@H](C(=O)O3)[C@]45O)O2)O[C@H](/C(C)=C/C(C)C)[C@H]1C | 20 | 55% | 24% | 81.9% | 44.3% | 44.8% | 38.3% | 38.2% | -20.4% (active) | -39.5% (active) | 43.7% | 66.4% | 70.1% | 57.2 | 95.2% | 28.1% | 1.95% (active) | 60.2% | 64.8 |
